# Screening data: PubChem BioAssay, National Center for Advancing Translational Sciences (NCATS)
# The list is not random: actives were taken first. Their share in the collection is about 9.2%.
# FLuc counter – inhibits or activates purified firefly luciferase, miR-21 counter-screen | 360,000 tested, 6.9% active | purified FLuc, Km substrates, luminescence inhibition | Potency, µM (doses to about 57.5 µM), without a hit: top-dose activity change, negative = inhibition, actives largely listed as inhibitors;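 further: plate controls were vehicle for no effect and reference inhibitor for full effect; nearly all actives have a fitted effect of over 55% in size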
# Target sequence (P08659 whole entry, looked up): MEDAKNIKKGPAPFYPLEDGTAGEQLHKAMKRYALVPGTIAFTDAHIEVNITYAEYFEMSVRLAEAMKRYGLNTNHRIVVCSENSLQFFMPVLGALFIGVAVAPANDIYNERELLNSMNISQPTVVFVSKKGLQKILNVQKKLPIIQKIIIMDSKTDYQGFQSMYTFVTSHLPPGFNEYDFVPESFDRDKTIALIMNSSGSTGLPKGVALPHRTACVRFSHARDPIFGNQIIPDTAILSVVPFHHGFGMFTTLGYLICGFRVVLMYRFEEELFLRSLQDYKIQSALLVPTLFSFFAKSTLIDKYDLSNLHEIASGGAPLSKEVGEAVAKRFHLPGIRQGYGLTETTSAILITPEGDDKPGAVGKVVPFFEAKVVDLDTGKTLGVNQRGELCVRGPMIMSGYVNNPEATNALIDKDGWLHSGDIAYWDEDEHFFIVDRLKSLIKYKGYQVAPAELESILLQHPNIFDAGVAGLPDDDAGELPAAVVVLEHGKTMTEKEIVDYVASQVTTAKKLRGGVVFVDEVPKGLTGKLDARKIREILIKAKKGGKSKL
#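 Biochemical qHTS of compounds, final roughly 60 µM downward over six points, against 10 nM purified firefly luciferase using Km concentrations of substrates (10 uM D-luciferin, 10 uM ATP) in Tris acetate pH 7.5 buffer; luminescence output.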
# ELG1 DNA repair – blocks ELG1-dependent DNA repair in HEK293T cells; HEK293T ELG1-luciferase reporter, luminescence, 16 h; DNA damage induced by 5-fluorouridine; Potency, µM (titrated, usually from 46.1 µM), for inactives: top-dose activity change, negative = inhibition, usual class: inhibitors; 330,000 tested, 2.3% active; further: on the % scale 0 is the no-effect control and ±100 the full control effect; nearly all actives have a fitted effect of over 55% in size
#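 Luminescence from the luciferase reporter, measured 30 min after ONE-Glo reagent at room temperature, was the read-out. Beforehand, 2,000 cells per well were exposed for 16 hr at 37 °C to 5-fluorouridine together with compound or vehicle.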
# SMN2 splice up – increases expression of the SMN2 splice variant. HEK293 SMN2-luciferase splicing reporter, luminescence, 30-36 h. Potency, µM (titrated, usually from 46.1 µM), without a hit: at the highest dose activity change, positive = activation, hits mostly activators. 210,000 tested, 2.8% active; further: % of control where 0% means no effect; nearly all actives have a fitted effect of over 55% in size
#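 HEK293 cells carry an SMN2 […]–luciferase reporter in which exon 7 inclusion puts luciferase in frame. Cells were plated 10-12 h before compound addition, then incubated 30-36 h at 37C. ONE-Glo luminescence was read; sodium butyrate at 4.5 mM final served as control.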
# Rab9 prom act – Rab9 promoter activation | Huh7 Rab9 promoter-luciferase reporter, luminescence, 24 h | Potency, µM (top dose mostly 9.22 µM), inactives show at the top dose activation, negative = inhibition, actives largely listed as activators | 320,000 tested, 2.8% active; further: % of control where 0% means no effect; nearly all actives have a fitted effect of over 60% in size
#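 Quantitative HTS format; Huh7 Rab9-luciferase reporter cells (1500/well) receive compound 2 h post-plating, incubate 24 h at 37 °C, then get luciferase reagent for 10 min before luminescence reading.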
# NPC1 prom act – NPC1 promoter activation | Huh7 NPC1 promoter luciferase reporter, 24 h | Potency, µM (titrated, usually from 9.22 µM), for the others: top-dose activation, usual class: activators | 320,000 tested, 2.4% active | AID 485313; further: % of control where 0% means no effect; nearly all actives have a fitted effect of over 60% in size
#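 Huh7 cells stably carrying NPC1 promoter–luciferase, plated in Opti-MEM with 10% FBS for 2 h, were exposed to compound in DMSO for 24 h at 37 °C; luciferase reagent was added for 10 min and luminescence read.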
# ELG1 genotox – inducers of genotoxicity in HEK293T ELG1-luciferase cells. HEK293T ELG1-luciferase reporter, luminescence, 16 h. Potency, µM (titrated, usually from 46 µM), without a hit: at the highest dose activity change, positive = activation, actives largely listed as activators. 330,000 tested, 1.3% active; further: % of control where 0% means no effect; nearly all actives have a fitted effect of over 60% in size
#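 DMSO vehicle served as control against compound-treated ELG1-luciferase HEK293T cells; exposure lasted 16 hr at 37 °C and 5% CO2, followed by ONE-Glo luminescence detection after 30 min.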
# Numbers without * were called inactive; ? = inconclusive; . = no result shown; [ ] = another dose, or the depositor's remark. The call rests on the fitted dose curve; in most records, active means well fitted curve in the direction sought with a large enough effect; inconclusive means small, poorly fitted or top-dose-only effect, or another doubt; inactive means no such curve, though single readings can be large; an effect the other way counts as inactive or inconclusive. Potency means the concentration at half of the fitted maximal effect.
SMILES,FLuc counter,ELG1 DNA repair,SMN2 splice up,Rab9 prom act,NPC1 prom act,ELG1 genotox
CC(C)(CNC(=O)c1cc([N+](=O)[O-])ccc1N1CCC(Cc2ccccc2)CC1)N1CCOCC1,1.5%,20.6µM*,.,-11.6%,-3.8%,-5.5%
CC(C)C(=O)Nc1nnc(SCC(=O)Nc2ccc3c(c2)OCO3)s1,3.9%,?,3.6%,-0.8%,-4.7%,-0.8%
COc1cccc(CN(C(=O)c2cnccn2)C(C(=O)NC2CCCCC2)c2cc(OC)c(OC)c(OC)c2)c1 (centres undefined),-1.4%,0.0%,.,-1.5%,-4.5%,0.2%
COc1ccccc1OCCn1cc(/C=N/NC(N)=S)c2ccccc21,-5.5%,18.3µM*,-9.4%,-7.3%,1.1%,-8.8%
CC(=O)c1c(C)[nH]c(C(=O)N2CCN(c3cc(Cl)ccc3C)CC2)c1C,5.7%,3.66µM*,7.1%,-15.3%,-22.8%,-17.2%
O=C(Nc1ccc(O)cc1)c1cccc(Oc2ccc([N+](=O)[O-])cc2)c1,-3.2%,-4.0%,.,-2.1%,-6.0%,-8.7%
CCC(=O)NC(c1ccc(C)cc1)c1cc([N+](=O)[O-])c2cccnc2c1O (centres undefined),8.6%,-18.1%,-101.8%,-4.9%,-4.8%,0.7%
Cc1c(Cl)cccc1-n1ncc(C(=O)N2CCN(C)CC2)c1C1CCN(C(=O)OC(C)(C)C)CC1,0.6%,.,.,.,.,.
CN(C)C(=O)CSc1ncccc1-c1nc2ccccc2[nH]1,?,14.2%,.,9.1%,8.9%,0.0%
O=Nc1ccc(NOC(=O)c2ccccc2Br)cc1,0.239µM*,29.0%,11.4%,-0.1%,7.1%,1.5%
COc1ccc(CCNC(=O)CCCn2c(=O)c3cccn3c3cccnc32)c(OC)c1OC,-7.2%,13µM*,.,-0.3%,-5.6%,-4.0%
C=CCn1c(O)c(N=NC(=S)Nc2ccccc2F)c2ccccc21,4.2%,6.51µM*,-62.4%,-7.5%,-1.8%,-0.9%
O=C(Nc1ccccn1)c1ccc(NC(=O)c2ccco2)cc1,10.7µM*,?,12.6µM*,2.24µM*,2.24µM*,?
COc1ccc(C(=O)Nc2cc3c4c(c2)CC(=O)N4CCC3)c(OC)c1,15.1µM*,?,.,?,?,?
CC1CCCN(c2ncnc3c2cnn3-c2ccccc2)C1 (centres undefined),0.19µM*,?,.,0.141µM*,0.355µM*,?
Clc1ccccc1/C=N/N1CCN(Cc2ccccc2)CC1,?,7.8%,.,7.9%,15.7%,9.7%
Cc1ccc(C(=O)OC[C@H]2O[C@H](Cl)C[C@@H]2OC(=O)c2ccc(C)cc2)cc1,.,.,6.4%,.,.,.
Cc1ccc(S(=O)(=O)c2cnc(SCC(=O)Nc3ccc4c(c3)OCCO4)[nH]c2=O)cc1,10.7µM*,.,-3.4%,.,.,.
Cc1nc(-c2ccc(F)cc2)c(CC(=O)N2CCN(S(=O)(=O)c3cccc(Cl)c3)CC2)s1,-0.9%,?,.,-6.2%,-3.9%,-7.9%
COc1ccc(NC(=O)CN(C)C(=O)CCCSc2nc3ccccc3[nH]2)cc1,-9.7%,11.1%,.,-5.3%,-1.4%,0.2%
COc1cccc(/C=C2/SC(=O)N(C)C2=O)c1OCc1ccc(C(=O)O)cc1,-2.6%,23.2%,.,-0.8%,-1.4%,10.5%
CN(Cc1cn(-c2ccccc2)nc1-c1ccc(Cl)cc1)C(=O)CCC(=O)O,10.7µM*,16.4%,5.7%,-10.8%,6.7%,4.0%
CC(=O)c1cccc(NC(=O)CC2SC(N3CCCCC3)=NC2=O)c1 (centres undefined),-17.1%,17.2%,-1.3%,-1.1%,9.0%,0.9%
c1ccc2c(c1)Cn1nc(Cc3nc4c(s3)CCCC4)nc1-2,16.9µM*,?,?,?,5.7%,?
Cc1ccc(NC(=O)NC2CCCCCCC2)cc1,7.57µM*,?,.,2.24µM*,1.26µM*,?
SMILES,FLuc counter,ELG1 DNA repair,SMN2 splice up,Rab9 prom act,NPC1 prom act,ELG1 genotox
Cc1ccc(N2CCN(S(=O)(=O)c3ccc(Cl)c4ccccc34)CC2)c(C)c1,-1.0%,.,-1.4%,.,.,.
COc1ccc(CNc2nc3ccccc3s2)cc1OC,23.9µM*,?,.,?,?,?
O=C(O)c1cccc(N/N=C/c2cccnc2)c1,2.39µM*,?,8.91µM*,0.316µM*,?,0.1%
Nc1nc2ccccc2n1C(=O)c1ccc(F)cc1,1.35µM*,?,.,0.282µM*,0.501µM*,1.16µM*
CCC(C(=O)NC1CCCC1)N(C(=O)Cn1nnc(-c2ccc(C)o2)n1)c1ccc(F)cc1 (centres undefined),-0.1%,8.7%,.,0.2%,0.7%,5.3%
COCCNc1nnc(SCC(=O)c2ccc3c(c2)OCO3)s1,-9.1%,-0.4%,3.5%,-0.2%,15.3%,0.8%
O=C(Nc1ccccn1)c1ccc(Br)s1,10.7µM*,?,.,3.98µM*,1.78µM*,?
CCC(CC)C(=O)Nc1nc(-c2ccc3c(c2)CCN3C(=O)C2CC2)c(C)s1,3.1%,20.6µM*,-30.3%,-2.6%,-1.6%,-27.7%
COc1ccccc1C(=O)Nc1cc(-c2ccc(C)cc2)no1,6.01µM*,?,?,?,?,?
Cc1ccc(-c2nc(-c3cccnc3)no2)cc1,1.51µM*,.,10µM*,.,.,.
CCN(Cc1ccncc1)C(=O)c1cc(COc2ccc(C)c(C)c2)on1,-17.4%,-1.9%,.,5.4%,-3.4%,-0.9%
Cc1ccc(-n2c(SCc3nc(-c4ccc(Cl)cc4)no3)nnc2-c2ccncc2)cc1,-18.5%,.,-2.8%,.,.,.
Cc1cccc(Cn2c(=O)n(-c3cc(C)cc(C)c3)c(=O)c3oc4ccccc4c32)c1,-1.6%,.,.,.,.,.
CCN(c1ccccc1)S(=O)(=O)c1cccc(C(=O)N(C)CCOc2ccccc2)c1,0.9%,?,.,-5.7%,-0.4%,-7.7%
CCc1nn(CC(=O)NCc2ccc(C)cc2)c(=O)c2cc3occc3n12,-5.7%,.,-4.6%,.,.,.
COc1ccc(C2(C)NC(=O)N(CC(=O)Nc3ccc(-c4nc5ccc(C)cc5s4)cc3)C2=O)cc1 (centres undefined),3.38µM*,?,7.08µM*,2.24µM*,3.98µM*,?
COc1ccc(CNC(=S)Nc2cccc(OC)c2)cc1,2.9%,-23.0%,.,0.0%,0.4%,-2.8%
O=C(Nc1ccc2c(c1)OCCO2)c1cc2sccc2n1Cc1ccccc1,21.3µM*,?,9.8%,?,23.9%,-0.8%
Nc1nonc1-n1nnc(C(=O)N/N=C/c2ccncc2)c1-c1ccccc1,2.0%,8.2%,.,0.0%,1.8%,-9.9%
CC(C)(C)C1CCc2c(sc(NC(=O)c3ccc(Cl)cc3)c2C(=O)NCc2ccco2)C1 (centres undefined),0.8%,.,-5.9%,.,.,.
O=C(Nc1ncccc1O)c1ccc2c(c1)OCCO2,15.1µM*,?,.,2.51µM*,3.55µM*,20.6µM*
c1ccc(Nc2ccccn2)cc1,?,26.3%,14.1%,-7.8%,-2.5%,0.2%
CCOc1ccccc1-c1nc(-c2ccc(C)nc2OC)no1,9.53µM*,?,?,3.16µM*,4.47µM*,?
